Screening results as filed in PubChem.
RORg inh = ROR gamma (mouse) transcription inhibition; Drosophila S2 Gal4-RORgamma UAS-luciferase reporter, 20 h; Potency, µM (series often up to 53.6 µM), inactives show at the highest dose activity change, negative = inhibition, hits mostly inhibitors; 5.4% of 310,000 active; AID 2551; P51450; note: potency is the fitted concentration of half-maximal effect; % is set by controls: 0 for no effect and ±100 for the full control effect; nearly all actives have a fitted effect of over 60% in size
Target sequence (P51450 whole entry, looked up, the tested form may be a part): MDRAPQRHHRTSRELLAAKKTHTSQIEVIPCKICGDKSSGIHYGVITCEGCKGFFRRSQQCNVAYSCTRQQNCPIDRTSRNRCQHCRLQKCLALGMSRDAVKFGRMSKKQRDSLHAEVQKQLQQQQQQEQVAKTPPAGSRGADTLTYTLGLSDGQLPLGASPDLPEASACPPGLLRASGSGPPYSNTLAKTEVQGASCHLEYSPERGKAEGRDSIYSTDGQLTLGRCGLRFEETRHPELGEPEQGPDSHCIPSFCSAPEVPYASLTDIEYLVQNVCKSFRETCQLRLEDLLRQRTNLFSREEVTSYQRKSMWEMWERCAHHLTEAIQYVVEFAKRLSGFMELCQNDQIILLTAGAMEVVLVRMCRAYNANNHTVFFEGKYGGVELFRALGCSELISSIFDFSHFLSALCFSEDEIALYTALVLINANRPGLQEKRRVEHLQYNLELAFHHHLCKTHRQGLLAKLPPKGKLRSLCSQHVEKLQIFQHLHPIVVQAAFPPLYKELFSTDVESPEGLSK
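Stable Schneider cell line, Gal4 DNA-binding domain fused to ROR gamma, UAS-luciferase. Cmpd 1 hr RT → CuSO4 700 uM final → 20 hr RT → luciferase reagent 10 min → luminescence.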
Giardia killer = kills Giardia lamblia; 0.15% of 340,000 active; Giardia lamblia trophozoite viability; activity change, % at 7.66 µM, hits read low; in the data active = activity change below about -80%; inconclusive = between about -30% and that limit;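 note: parasites exposed to compound for two days anaerobically before the ATP read; % is set by controls: 0 for no effect and ±100 for the full control effect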
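Viability, read as ATP luminescence: trophozoites at 100 cells/well, compound added, 48 hrs anaerobic at 37 deg C, then 15-30 min room-temperature development before reading.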
VP16 counter = counter-screen for ROR gamma inhibitors: Gal4-VP16 reporter; AID 2546; 3.5% of 310,000 active; Drosophila S2 Gal4-VP16 UAS-luciferase, luminescence, 20 h; Potency, µM (series often up to 53.6 µM), for inactives: at the top dose activity, negative = inhibition, actives largely listed as inhibitors;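 note: Gal4-VP16 expression switched on by copper sulfate through the metallothionein promoter; potency is the fitted concentration of half-maximal effect; % is set by controls: 0 for no effect and ±100 for the full control effect; nearly all actives have a fitted effect of over 50% in size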
Chronic BCR inh = inhibitors of chronic active B-cell receptor signaling. ABC-DLBCL IkBa-CBG/CBR reporter, luminescence ratio, 4 h. AID 493014. 0.05% of 340,000 active. Potency, µM (series often up to 46.1 µM), without a hit: at the top dose activity change, negative = inhibition, hits mostly inhibitors; active = well fitted inhibition curve with a large enough effect in the signal ratio, with a control signal flat, not every such curve was filed as active; inconclusive = small, poorly fitted or top-dose-only effect, or effect the other way, or a change in a side signal; the % refers to the signal ratio;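 note: potency is the fitted concentration of half-maximal effect; plate controls were basal doxycycline-induced cells for no effect and cells given 10 µM MG132 for full effect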
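Compounds up to 46 uM were incubated four hours with TMD8 cells whose green CBG68 luciferase is fused to IkappaBalpha; red CBR luminescence normalised the signal, and concentration-effect curves were fitted to fusion, red and ratio data.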
MCF10A rerep = induces DNA re-replication in MCF 10a normal breast cells; MCF 10A DNA re-replication, Hoechst nuclear intensity, 48 h; Potency, µM (highest dose often 46.1 µM), inactives show at the top dose activity, positive = re-replication, usual class: activators; 2.9% of 350,000 active; AID 624296; note: potency is the fitted concentration of half-maximal effect; % of control where 0% means no effect; nearly all actives have a fitted effect of over 50% in size
SW480 rereplic = inducers of DNA re-replication in SW480 colon cancer cells; Potency, µM (highest dose often 46.1 µM), without a hit: at the highest dose re-replication activation, hits mostly activators; SW480 DNA re-replication, Hoechst DNA content imaging, 48 h; 1.8% of 340,000 active; note: potency is the fitted concentration of half-maximal effect; % of control where 0% means no effect; nearly all actives have a fitted effect of over 55% in size
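Compounds, transferred as 23 nL by pin tool, were incubated with cells for 48 hr; DNA content per nucleus was then quantified by Hoechst staining and fluorescence plate imaging.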
Numbers without * were called inactive; ? = inconclusive; / = not tested or not shown; [ ] = another dose, or the depositor's remark. Hits are enriched below; roughly 8.3% of the tested compounds scored in any of these assays. Unless noted, calls come from the whole dose curve; as a rule, active = well fitted curve in the direction sought with a large enough effect; inconclusive = small, poorly fitted or top-dose-only effect, or another doubt; inactive = no such curve, though single readings can be large; an effect the other way counts as inactive or inconclusive.

SMILES | RORg inh | Giardia killer | VP16 counter | Chronic BCR inh | MCF10A rerep | SW480 rereplic
C[C@H](CO)N1C[C@H](C)[C@@H](CN(C)C(=O)NC2CCCCC2)Oc2c(NS(=O)(=O)c3ccc(F)cc3)cccc2C1=O | / | 10 | / | 3% | ? | 3%
COc1cccc(Nc2ccc(Nc3cccc(OC)c3)nn2)c1 | 11µM* | -15 | -26% | ? | 8% | -2%
COc1ccccc1CN1CC(C(=O)NCc2ccc(C)c(F)c2)CCC1=O (centres undefined) | -1% | 8 | -7% | -1% | 2% | 16%
Cc1noc(C)c1-c1ccc2ncnc(NCc3ccccc3)c2c1 | 2.8µM* | / | -10% | / | / | /
O=C(NC1CCCc2c1cnn2-c1ccccc1F)c1ccccc1N1CCOCC1 (centres undefined) | 2% | 23 | -3% | 3% | -26% | -6%
CCc1nnc(NC(=O)c2cccc(C(=O)Nc3nnc(CC)s3)n2)s1 | 0.018µM* | -4 | 0.18µM* | ? | ? | ?
Cn1cc(Cl)c(C(=O)NNC(=S)NCc2ccco2)n1 | 20% | 0 | -4% | 0% | 1% | -57%
CCN1c2ccccc2N(C)C1(C)c1ccccc1 (centres undefined) | -94% | 20 | ? | -2% | ? | 12µM*
COc1ccc(-c2nc3ccc(C4=C(C)CC(=O)NN4)cc3[nH]2)cc1 | / | / | / | / | ? | 19µM*
CCOC(=O)CN1NC2(CCC(C)CC2)NC1=S (centres undefined) | ? | 6 | ? | 20% | 6% | -1%
Cc1ccc(-c2ccccc2NC(=O)CS(=O)CC(=O)Nc2ccc(C)c(Cl)c2)o1 (centres undefined) | ? | ? | -14% | ? | 26µM* | ?
COc1ccc(C2Nc3ccccc3C(=O)N2c2ccc(F)cc2)cc1COc1ccc(NC(C)=O)cc1 (centres undefined) | / | 26 | / | / | / | /
O=C(C1CCCCC1)N1CCC(CO)(Cc2ccccc2Cl)CC1 | ? | 5 | -1% | -5% | -2% | -14%
CCCc1ccc2oc(C(=O)NCCN3CCCC(C(N)=O)C3)c(C)c2c1 (centres undefined) | 12% | 2 | 3% | -1% | 24% | 21%
Cc1ccc(O)c2ncccc12 | 5µM* | / | 8.9µM* | / | ? | ?
O=C(NCC1CCCCC1)c1cccc(S(=O)(=O)NCc2cccnc2)c1 | 27% | 8 | 7% | -6% | 4% | 0%
COc1ccc(N/C(N)=N/c2nc(CSc3nnc(C)s3)cc(=O)[nH]2)cc1 | 1% | -1 | -1% | ? | ? | 3.3µM*
Cc1ccc(C(=O)NC2c3ccccc3-c3ccccc32)cc1 | ? | -11 | 1% | -21% | 0% | 13µM*
CC[C@@H](C)[C@H](NC(=O)OC(C)(C)C)c1nnc(S(=O)(=O)Cc2cc(C)ccc2C)o1 | ? | 7 | ? | ? | 4.1µM* | 13%
Cc1c(C(=O)N2CCOCC2)c(S(=O)(=O)Nc2ccc(OC(F)(F)F)cc2)c(C)n1C | 26% | -7 | -15% | -4% | 3% | 8%
O=C(O)c1ccc(OCc2cn3ccccc3n2)cc1 | 15% | -17 | 8% | ? | 18% | 7%
CN(c1ccccc1)c1cc(=O)[nH]c(=O)[nH]1 | 8% | 1 | -3% | 2% | -2% | -4%
O=C(N/N=C/c1cc2c(cc1Cl)OCO2)c1ccc2c(c1)OCCO2 | -3% | 10 | 7% | ? | ? | ?
O=C(CC1C[C@H](C(=O)N2CCOCC2)[C@@]2(CCC3CCCC3)c3[nH]c4ccccc4c3CCN2C1=O)NCCc1ccccn1 (some centres undefined) | / | 44 | / | -1% | 11% | ?
CC1CCN(S(=O)(=O)c2cc(C(=O)N3CCN(c4ncccn4)CC3)ccc2Br)CC1 | 33% | -8 | 7.1µM* | 0% | 17% | 0%
SMILES | RORg inh | Giardia killer | VP16 counter | Chronic BCR inh | MCF10A rerep | SW480 rereplic
COC(=O)NC(=S)Nc1ccc(Oc2ccc(Cl)cc2Cl)c(Cl)c1 | 2.2µM* | -1 | ? | ? | ? | ?
COc1c(O)cc(O)cc1O | 7% | / | 7% | / | / | /
CCCCCOC(=O)c1ccc(NC(=O)c2ccco2)cc1 | 26% | 0 | -9% | -5% | ? | -4%
CCC(=O)c1cn([C@H](CCC(OC)OC)CC(=O)OC(C)(C)C)cc1CC | / | -3 | / | -1% | -1% | -10%
Cc1ccc(-c2[nH]c3ccccc3c2C(C[N+](=O)[O-])c2ccco2)cc1 (centres undefined) | 3% | 5 | 22µM* | ? | 18µM* | ?
CCCNC(=O)c1ccc2snnc2c1 | -42% | -1 | 3% | -5% | -2% | -6%
Nc1c2c(nc3ccc(Br)cc13)N(c1ccccc1)CC2 | 26% | 6 | 14% | 22% | 15µM* | 15µM*
Cc1ccc(NC(=O)CCN2C(=O)c3ccccc3C2=O)cc1 | / | -12 | / | 4% | 4% | 9%
CCCS(=O)(=O)N1CCN(Cc2ccc3c(c2)c2ccccc2n3CC)CC1 | -17% | 6 | -13% | -8% | 13µM* | ?
NNc1nc(-c2ccccc2Cl)c2cc(Br)ccc2n1 | 11µM* | ? | ? | -2% | 11% | -5%
Cc1ccc(S(=O)(=O)N(C)C)cc1NC(=S)N(C)C1CCN(C)CC1 | -18% | 21 | -10% | -2% | 3% | -2%
Cc1nc(SCC(=O)c2ccccc2)c(C#N)c(-c2ccco2)c1C(=O)NCc1ccco1 | 5.6µM* | 4 | 5µM* | ? | ? | ?
CCn1c(O)c(N=NC(=O)C(O)c2ccccc2)c2ccccc21 (centres undefined) | -23% | 11 | -11% | 6% | -1% | ?
CC1(C)CC(NC(=S)Nc2ccc([N+](=O)[O-])cc2)CC(C)(C)N1 | 0% | -9 | 8% | ? | -1% | -6%
Cc1cc(=O)n2nc(N3CCCC(C(=O)NCc4ccc(F)cc4)C3)sc2n1 (centres undefined) | 4% | 10 | 7% | -1% | -1% | -3%
CCCCn1c(=S)[nH]c2ccc(N3CCOCC3)cc2c1=O | 2.2µM* | / | 7.1µM* | ? | / | /
Cc1csc(NC(=O)CCSCCc2ccccn2)n1 | ? | 9 | 1% | ? | 10% | -2%
O=C(NNC1=C(C(=O)C(F)(F)F)CCC1)c1ccc(Cl)cc1 | 11µM* | -10 | ? | ? | -4% | 2%
COc1ccccc1-c1nnc(NC(=O)c2ccc(S(=O)(=O)N3CCCC3)cc2)o1 | 0.71µM* | -7 | 0.89µM* | ? | 3% | ?
N#Cc1c(NC(=O)CSc2nc(N)cc(=O)[nH]2)sc2c1CCCCCC2 | -4% | -11 | ? | 1% | 26% | -4%
Oc1ccc(CNc2ccc(F)cc2)c2cccnc12 | 11µM* | 8 | ? | -9% | 23µM* | ?
